Inhibition data for 7 molecules are collected here from ChEMBL document CHEMBL1961873, “Compounds: GSK PKIS; Assays: Nanosyn kinase panel” (2012).

Experiment [1] concerns the target Tyrosine-protein kinase Fyn (Homo sapiens) (UniProt P06241). To be noted: at 1 µM.
For experiment [2], the target named is Tyrosine-protein kinase HCK (Homo sapiens) (UniProt P08631). To be noted: at 0.1 µM.
Experiment [3] has the same target. Particulars: at 1 µM.
For experiment [4], the target named is Insulin-like growth factor 1 receptor (Homo sapiens) (UniProt P08069). Particulars: at 0.1 µM.
Experiment [5] has the same target. To be noted: at 1 µM.
Experiment [6] deals with Insulin receptor (Homo sapiens) (UniProt P06213). To be noted: at 0.1 µM.
Sequence of Insulin receptor (Homo sapiens) (P06213 28-758 limits assumed): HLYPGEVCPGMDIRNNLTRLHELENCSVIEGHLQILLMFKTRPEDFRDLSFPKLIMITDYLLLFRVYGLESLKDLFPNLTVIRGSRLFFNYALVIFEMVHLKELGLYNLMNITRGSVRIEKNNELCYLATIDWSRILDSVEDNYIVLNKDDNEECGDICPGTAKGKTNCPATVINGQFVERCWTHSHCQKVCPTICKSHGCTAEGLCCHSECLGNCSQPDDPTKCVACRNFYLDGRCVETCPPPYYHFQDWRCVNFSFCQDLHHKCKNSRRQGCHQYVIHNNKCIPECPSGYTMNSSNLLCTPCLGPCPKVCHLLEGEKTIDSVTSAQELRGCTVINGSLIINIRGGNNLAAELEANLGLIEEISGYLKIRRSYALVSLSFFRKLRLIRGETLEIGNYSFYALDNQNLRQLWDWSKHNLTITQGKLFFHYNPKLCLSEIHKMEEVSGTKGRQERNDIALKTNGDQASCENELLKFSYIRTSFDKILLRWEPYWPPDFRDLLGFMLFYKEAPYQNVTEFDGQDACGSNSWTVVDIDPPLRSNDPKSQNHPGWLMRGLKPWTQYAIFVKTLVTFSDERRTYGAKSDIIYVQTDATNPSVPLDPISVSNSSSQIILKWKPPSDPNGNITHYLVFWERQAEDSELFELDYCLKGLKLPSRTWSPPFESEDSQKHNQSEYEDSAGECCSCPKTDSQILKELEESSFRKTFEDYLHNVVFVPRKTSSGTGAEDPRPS
Sequence of Insulin receptor (Homo sapiens) (P06213 763-1382 limits assumed): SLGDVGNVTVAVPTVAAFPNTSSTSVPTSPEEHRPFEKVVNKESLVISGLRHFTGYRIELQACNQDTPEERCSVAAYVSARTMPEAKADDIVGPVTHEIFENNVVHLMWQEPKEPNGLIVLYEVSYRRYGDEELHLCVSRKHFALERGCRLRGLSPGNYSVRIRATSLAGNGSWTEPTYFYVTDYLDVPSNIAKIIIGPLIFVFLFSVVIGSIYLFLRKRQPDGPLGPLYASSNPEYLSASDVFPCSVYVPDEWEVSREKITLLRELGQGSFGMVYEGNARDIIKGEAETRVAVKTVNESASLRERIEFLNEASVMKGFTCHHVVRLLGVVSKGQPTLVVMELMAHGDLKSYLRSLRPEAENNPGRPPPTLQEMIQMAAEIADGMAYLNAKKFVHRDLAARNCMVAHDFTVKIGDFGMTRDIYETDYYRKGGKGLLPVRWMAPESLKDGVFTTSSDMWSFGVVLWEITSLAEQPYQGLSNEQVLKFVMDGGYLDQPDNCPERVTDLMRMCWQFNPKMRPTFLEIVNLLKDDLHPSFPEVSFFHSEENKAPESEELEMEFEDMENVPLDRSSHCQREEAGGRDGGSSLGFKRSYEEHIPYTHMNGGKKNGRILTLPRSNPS
The target is the same in experiment [7]. To be noted: at 1 µM.
In experiment [8] the target is Insulin receptor-related protein (Homo sapiens) (UniProt P14616). Particulars: at 0.1 µM.
For experiment [9] the target is unchanged. Particulars: at 1 µM.
Experiment [10] addresses T1, Tyrosine-protein kinase ITK/TSK (Homo sapiens) (UniProt Q08881).
T1 sequence (whole entry): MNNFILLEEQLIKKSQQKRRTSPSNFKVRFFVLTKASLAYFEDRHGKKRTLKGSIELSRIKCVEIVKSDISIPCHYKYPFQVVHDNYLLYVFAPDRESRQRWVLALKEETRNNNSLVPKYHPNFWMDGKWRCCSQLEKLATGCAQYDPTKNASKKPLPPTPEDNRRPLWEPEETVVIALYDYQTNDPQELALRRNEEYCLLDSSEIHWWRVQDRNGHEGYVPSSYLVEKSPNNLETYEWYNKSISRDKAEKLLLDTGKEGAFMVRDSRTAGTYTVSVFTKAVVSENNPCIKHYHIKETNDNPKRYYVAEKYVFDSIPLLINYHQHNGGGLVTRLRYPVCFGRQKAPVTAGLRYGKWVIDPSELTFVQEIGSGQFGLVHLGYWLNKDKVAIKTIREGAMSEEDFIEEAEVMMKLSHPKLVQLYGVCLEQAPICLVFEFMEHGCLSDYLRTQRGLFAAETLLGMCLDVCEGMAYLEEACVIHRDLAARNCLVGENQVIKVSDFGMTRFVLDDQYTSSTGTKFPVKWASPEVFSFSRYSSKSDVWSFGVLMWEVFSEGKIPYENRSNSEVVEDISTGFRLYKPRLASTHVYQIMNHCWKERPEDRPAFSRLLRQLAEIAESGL
To be noted: at 0.1 µM.

The target of experiment [11] is T1, Tyrosine-protein kinase ITK/TSK (Homo sapiens). To be noted: at 1 µM.
For experiment [12], the target named is Tyrosine-protein kinase JAK1 (Homo sapiens) (UniProt P23458). Particulars: at 0.1 µM.
Sequence of Tyrosine-protein kinase JAK1 (Homo sapiens) (P23458 whole entry): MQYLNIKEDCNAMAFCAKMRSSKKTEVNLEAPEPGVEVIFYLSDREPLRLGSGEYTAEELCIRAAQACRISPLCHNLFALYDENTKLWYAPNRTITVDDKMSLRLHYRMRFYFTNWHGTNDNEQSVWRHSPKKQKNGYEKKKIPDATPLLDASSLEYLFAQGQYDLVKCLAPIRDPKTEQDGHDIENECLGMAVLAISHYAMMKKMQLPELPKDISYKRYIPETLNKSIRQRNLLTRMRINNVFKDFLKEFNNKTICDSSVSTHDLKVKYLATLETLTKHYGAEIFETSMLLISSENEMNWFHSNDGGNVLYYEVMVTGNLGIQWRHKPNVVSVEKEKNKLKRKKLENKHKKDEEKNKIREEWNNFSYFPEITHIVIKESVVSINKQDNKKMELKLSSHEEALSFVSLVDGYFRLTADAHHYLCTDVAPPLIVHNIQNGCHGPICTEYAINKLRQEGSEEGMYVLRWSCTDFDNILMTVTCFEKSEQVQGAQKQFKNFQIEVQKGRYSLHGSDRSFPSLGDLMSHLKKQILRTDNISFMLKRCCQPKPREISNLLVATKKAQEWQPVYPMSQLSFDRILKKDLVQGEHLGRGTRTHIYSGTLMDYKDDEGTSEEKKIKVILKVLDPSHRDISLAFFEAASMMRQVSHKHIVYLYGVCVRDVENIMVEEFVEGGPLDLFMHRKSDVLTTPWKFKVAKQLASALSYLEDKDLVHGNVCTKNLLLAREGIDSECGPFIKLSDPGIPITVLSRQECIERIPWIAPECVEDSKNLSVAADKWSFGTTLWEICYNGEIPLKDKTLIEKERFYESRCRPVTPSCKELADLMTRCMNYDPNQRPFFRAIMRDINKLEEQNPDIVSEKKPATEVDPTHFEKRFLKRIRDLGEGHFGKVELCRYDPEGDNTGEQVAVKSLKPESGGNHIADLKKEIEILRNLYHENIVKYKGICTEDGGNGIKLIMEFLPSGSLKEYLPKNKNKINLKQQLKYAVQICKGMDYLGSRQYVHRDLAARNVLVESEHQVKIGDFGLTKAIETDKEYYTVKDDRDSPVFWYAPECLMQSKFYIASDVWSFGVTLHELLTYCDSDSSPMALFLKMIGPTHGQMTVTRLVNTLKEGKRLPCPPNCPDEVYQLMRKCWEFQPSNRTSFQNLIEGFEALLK
Experiment [13] shares this target. Particulars: at 1 µM.
The target of experiment [14] is Tyrosine-protein kinase JAK2 (Homo sapiens) (UniProt O60674). To be noted: at 0.1 µM.
The target is the same in experiment [15]. Particulars: at 1 µM.
Experiment [16] addresses T2, Tyrosine-protein kinase JAK3 (Homo sapiens) (UniProt P52333).
T2 sequence (whole entry): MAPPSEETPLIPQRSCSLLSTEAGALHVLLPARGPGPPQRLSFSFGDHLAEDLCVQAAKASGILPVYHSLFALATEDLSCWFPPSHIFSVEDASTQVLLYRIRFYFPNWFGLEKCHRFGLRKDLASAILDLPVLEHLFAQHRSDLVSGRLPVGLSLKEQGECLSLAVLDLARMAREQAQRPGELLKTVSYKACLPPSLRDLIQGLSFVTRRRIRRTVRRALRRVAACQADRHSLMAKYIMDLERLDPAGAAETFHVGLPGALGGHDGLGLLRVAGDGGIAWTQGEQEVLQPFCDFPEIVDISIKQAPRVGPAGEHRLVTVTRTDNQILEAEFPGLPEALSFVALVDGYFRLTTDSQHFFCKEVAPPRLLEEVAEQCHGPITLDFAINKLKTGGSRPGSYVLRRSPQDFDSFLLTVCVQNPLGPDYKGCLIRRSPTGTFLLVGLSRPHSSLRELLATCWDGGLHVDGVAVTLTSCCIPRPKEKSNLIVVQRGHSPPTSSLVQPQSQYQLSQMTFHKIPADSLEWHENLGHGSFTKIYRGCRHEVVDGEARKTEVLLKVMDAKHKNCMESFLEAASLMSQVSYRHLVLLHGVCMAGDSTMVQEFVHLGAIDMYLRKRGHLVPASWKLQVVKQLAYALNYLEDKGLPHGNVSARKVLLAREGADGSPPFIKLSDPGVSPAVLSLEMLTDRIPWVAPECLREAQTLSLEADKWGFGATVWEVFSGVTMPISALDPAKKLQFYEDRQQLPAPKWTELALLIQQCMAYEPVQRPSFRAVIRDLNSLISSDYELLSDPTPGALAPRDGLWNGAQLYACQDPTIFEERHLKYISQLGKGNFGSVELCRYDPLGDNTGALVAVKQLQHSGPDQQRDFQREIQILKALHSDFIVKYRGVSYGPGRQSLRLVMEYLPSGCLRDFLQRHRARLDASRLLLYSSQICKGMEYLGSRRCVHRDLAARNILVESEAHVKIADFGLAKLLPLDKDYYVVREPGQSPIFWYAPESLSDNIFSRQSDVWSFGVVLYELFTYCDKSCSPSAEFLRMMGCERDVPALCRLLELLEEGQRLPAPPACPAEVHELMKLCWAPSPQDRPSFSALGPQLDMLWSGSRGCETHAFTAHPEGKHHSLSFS
To be noted: at 0.1 µM.

Experiment [17] deals with T2, Tyrosine-protein kinase JAK3 (Homo sapiens). To be noted: at 1 µM.
The target in experiment [18] is Vascular endothelial growth factor receptor 2 (Homo sapiens) (UniProt P35968). To be noted: at 0.1 µM.
The target is the same in experiment [19]. To be noted: at 1 µM.
Experiment [20] addresses Mast/stem cell growth factor receptor Kit (Homo sapiens) (UniProt P10721). To be noted: at 0.1 µM.

Sequence of Mast/stem cell growth factor receptor Kit (Homo sapiens) (P10721 whole entry): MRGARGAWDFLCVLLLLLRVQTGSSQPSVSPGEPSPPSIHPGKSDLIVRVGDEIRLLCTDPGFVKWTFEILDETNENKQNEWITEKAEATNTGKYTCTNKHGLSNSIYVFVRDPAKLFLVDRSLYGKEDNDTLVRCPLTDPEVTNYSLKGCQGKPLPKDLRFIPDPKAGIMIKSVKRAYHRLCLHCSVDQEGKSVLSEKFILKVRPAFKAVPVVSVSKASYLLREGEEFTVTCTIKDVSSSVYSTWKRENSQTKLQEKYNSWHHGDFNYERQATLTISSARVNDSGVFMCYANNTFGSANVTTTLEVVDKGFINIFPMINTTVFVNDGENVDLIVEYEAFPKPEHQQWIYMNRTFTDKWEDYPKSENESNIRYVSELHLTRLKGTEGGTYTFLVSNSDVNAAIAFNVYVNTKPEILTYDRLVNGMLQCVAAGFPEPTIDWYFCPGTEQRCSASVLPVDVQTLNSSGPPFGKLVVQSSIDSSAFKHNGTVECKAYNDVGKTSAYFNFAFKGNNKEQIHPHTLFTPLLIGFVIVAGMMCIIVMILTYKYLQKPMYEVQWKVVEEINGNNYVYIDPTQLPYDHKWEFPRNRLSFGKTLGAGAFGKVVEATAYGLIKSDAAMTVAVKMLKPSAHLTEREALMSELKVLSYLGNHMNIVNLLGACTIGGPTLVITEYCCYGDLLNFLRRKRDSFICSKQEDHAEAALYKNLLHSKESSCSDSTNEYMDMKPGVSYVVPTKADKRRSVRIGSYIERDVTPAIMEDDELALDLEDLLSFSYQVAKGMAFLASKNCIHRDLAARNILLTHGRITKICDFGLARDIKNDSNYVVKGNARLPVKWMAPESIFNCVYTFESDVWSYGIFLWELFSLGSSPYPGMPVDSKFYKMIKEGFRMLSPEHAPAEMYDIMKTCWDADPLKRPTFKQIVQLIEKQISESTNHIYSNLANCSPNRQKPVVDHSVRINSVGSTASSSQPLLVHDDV
Sequence of Tyrosine-protein kinase Fyn (Homo sapiens) (P06241 2-537 limits assumed): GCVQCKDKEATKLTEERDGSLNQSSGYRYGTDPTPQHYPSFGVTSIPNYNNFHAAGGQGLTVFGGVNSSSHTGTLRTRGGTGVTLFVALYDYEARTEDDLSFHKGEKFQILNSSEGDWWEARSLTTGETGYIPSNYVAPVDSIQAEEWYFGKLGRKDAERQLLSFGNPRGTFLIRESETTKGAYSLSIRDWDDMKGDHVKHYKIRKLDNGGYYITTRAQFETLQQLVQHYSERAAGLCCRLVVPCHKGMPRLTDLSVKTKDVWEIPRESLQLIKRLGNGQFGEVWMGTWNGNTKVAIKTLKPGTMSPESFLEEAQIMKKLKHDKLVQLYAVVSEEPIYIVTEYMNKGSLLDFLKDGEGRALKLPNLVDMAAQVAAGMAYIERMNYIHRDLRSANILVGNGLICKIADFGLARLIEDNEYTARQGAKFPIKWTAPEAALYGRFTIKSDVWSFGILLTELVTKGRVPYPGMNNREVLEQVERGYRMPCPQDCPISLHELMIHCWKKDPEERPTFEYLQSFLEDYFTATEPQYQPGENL
Sequence of Tyrosine-protein kinase HCK (Homo sapiens) (P08631 2-526 limits assumed): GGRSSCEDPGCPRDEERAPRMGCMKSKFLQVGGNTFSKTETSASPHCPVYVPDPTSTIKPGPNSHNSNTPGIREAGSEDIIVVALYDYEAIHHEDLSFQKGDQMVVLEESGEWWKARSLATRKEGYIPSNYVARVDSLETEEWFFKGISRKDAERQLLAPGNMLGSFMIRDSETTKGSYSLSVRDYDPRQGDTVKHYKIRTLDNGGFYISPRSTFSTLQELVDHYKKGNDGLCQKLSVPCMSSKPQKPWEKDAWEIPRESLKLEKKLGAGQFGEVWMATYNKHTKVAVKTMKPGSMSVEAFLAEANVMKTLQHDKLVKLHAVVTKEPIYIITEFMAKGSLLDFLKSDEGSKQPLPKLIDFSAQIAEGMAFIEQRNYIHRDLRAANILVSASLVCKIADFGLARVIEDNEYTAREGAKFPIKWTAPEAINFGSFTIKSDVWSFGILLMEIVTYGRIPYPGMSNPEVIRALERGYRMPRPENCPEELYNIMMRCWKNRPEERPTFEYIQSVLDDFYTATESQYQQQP

As for `COc1ccc(-c2nn3ncccc3c2-c2ccnc(Nc3ccc4c(c3)OCCO4)n2)cc1`, the inhibition (usually the change of the read-out against control, counted positive when it falls) is 36.6% in experiment [1]; 13.4% in experiment [2]; 46% in [3]; -3.1% in experiment [4]; 7.28% in [5]; 1.21% in [6]. Besides, the inhibition in experiment [7] is 24.1%; in experiment [8] it was 0.02%; in [9], 3.24%; in experiment [10] it was -1.45%; in experiment [11], 0.71%; in experiment [12], 1.48%. The inhibition in [13] was 1.48%; in experiment [14], -0.19%; in [15] it was -0.78%; in experiment [16], -1.66%; in experiment [17], -0.04%; in experiment [18], 11.3%. Further, the inhibition turned out to be 64% in experiment [19] and 40.5% in experiment [20].

Take `Nc1nc(-c2cccc(Cl)c2)c(-c2ccc3ncccc3n2)s1`: the inhibition in experiment [1] amounted to 5.51%; in [2], 3.98%; in experiment [3] it was 9.71%; in experiment [4], 3.52%; in experiment [5] it was 2.56%; in experiment [6] it was 6.92%. The inhibition in [7] worked out at 7.08%; in [8] it was 1.7%; in experiment [9] it was 4.52%; in [10], 1.66%; in experiment [11] it was 1.36%; in experiment [12], 2.71%. Besides, the inhibition in [13] was 14.3%; in [14], 0.64%; in experiment [15], 0.69%; in experiment [16] it was -2.58%; in experiment [17], -0.69%; in [18] it was 33.1%. Further, the results for the inhibition in experiment [19] and in experiment [20] were 67.4% and 5.86%, respectively.

In the case of `c1ccc(COc2ccc(Nc3ncnc4ccc(-c5ccco5)cc34)cc2)cc1`, the inhibition was 3.93% in experiment [1]; 1.03% in experiment [2]; 1.93% in [3]; -0.83% in experiment [4]; -0.77% in experiment [5]; 0.94% in experiment [6]. Moreover, the inhibition was 0.94% in [7]; 0.38% in [8]; 0.28% in experiment [9]; -0.91% in experiment [10]; 0.76% in experiment [11]; 4% in experiment [12]. Besides, the inhibition in experiment [13] is 2.21%; in [14], 0.1%; in experiment [15] it was -0.74%; in [16] it was -2.56%; in experiment [17], -0.1%; in [18] it was 0.23%. For the same molecule, the inhibition in [19] was -0.38%; in experiment [20] it was 0.2%.

Take `CCc1nn2ncccc2c1-c1ccnc(NC2CC2)n1`: the inhibition in experiment [1] stood at 5.07%; in experiment [2] it was 5.27%; in experiment [3], 5.74%; in [4] it was 1.94%; in experiment [5], 2%; in experiment [6] it was 2.33%. For the same molecule, the inhibition in [7] was 4.74%; in experiment [8], 2.32%; in experiment [9], 1.77%; in experiment [10] it was 1.28%; in experiment [11], 1.59%; in experiment [12] it was 1.35%. Also, the inhibition is 0.58% in experiment [13]; 0.9% in experiment [14]; 1.59% in experiment [15]; -2.87% in [16]; -0.27% in experiment [17]; 3.91% in experiment [18]. Besides, the inhibition in experiment [19] was 5.8%; in [20], 3.6%.

Consider `NS(=O)(=O)c1ccc(Nc2ncc(-c3ccccc3)o2)cc1`, for which the inhibition in [1] amounted to 5.41%; in [2], 4.43%; in experiment [3], 10.7%; in experiment [4], 3.39%; in [5], 3.81%; in experiment [6] it was 2.2%. Further, the inhibition in experiment [7] was determined as 4.14%; in [8], 3.04%; in [9], 1.16%; in experiment [10], 1.19%; in experiment [11] it was 2.34%; in [12], 3.09%. In addition, the inhibition is 5.63% in [13]; 0.87% in [14]; 3.74% in experiment [15]; -0.66% in experiment [16]; 3.55% in [17]; 6.16% in experiment [18]. In addition, the values for the inhibition in [19] and in experiment [20] were 23.6% and 38.7%, respectively.

In the case of `CN(C)CCOc1ccc(-c2nc(-c3ccncc3)c(-c3ccc4c(c3)CC/C4=N\O)[nH]2)cc1`, the inhibition in experiment [1] is 8.51%; in experiment [2], 3.04%; in [3] it was 8.01%; in [4], 4.59%; in experiment [5], 3.85%; in experiment [6], 5.62%. Besides, the inhibition in [7] worked out at 2.19%; in experiment [8], 6.12%; in experiment [9], 3.86%; in [10] it was 0.77%; in experiment [11], 1.79%; in experiment [12] it was 3.43%. The inhibition in [13] was 1.76%; in [14], 1.76%; in experiment [15], 1.36%; in experiment [16], -1.43%; in experiment [17], 0.64%; in experiment [18], 3.5%. Moreover, the figures for the inhibition in [19] and in [20] were 5.84% and 4.23%, respectively.

In the case of `CCn1cc(-c2ccnc3[nH]ccc23)c(-c2cccc(NC(=O)Nc3ccc(OCc4ccccc4)cc3)c2)n1`, the inhibition is 1.64% in [1]; 0.36% in experiment [2]; 2.34% in experiment [3]; -3.42% in [4]; 0.41% in [5]; 2.08% in [6]. Moreover, the inhibition in experiment [7] is 3.81%; in experiment [8], -1.45%; in [9] it was -1.26%; in [10] it was -0.92%; in [11], -0.24%; in experiment [12], 1.9%. In addition, the inhibition in [13] is 1.7%; in experiment [14], -0.01%; in experiment [15], -1.69%; in experiment [16], -1.38%; in experiment [17], -0.25%; in experiment [18], 0.29%. In addition, the figures for the inhibition in [19] and in experiment [20] were 7.33% and -2.3%, respectively.
